Each compound was assayed on T1, CDC2L1. Conditions: concentration: 1 μM, replicates: in singlicate; n = 1.
T1 construct: gene CDK11B
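Further: KINOMEscan kinase panel screen.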

Q: With `Nc1nc(-c2nccs2)c(-c2ccnc3ccccc23)s1` [GW693542] as the compound, how does the “%Inh” value read?
A: Its value is 0%.

Q: With `CC1=C(C(=O)Nc2cc3cn[nH]c3cc2F)C(c2ccc(C(F)(F)F)cc2)CC(=O)N1` (stereo not shown) [GSK429286] as the compound, how does the “%Inh” value read?
A: Its value is 0%.

Q: `Cc1cccc(-c2nc(Nc3ccc4[nH]ncc4c3)c3ccccc3n2)n1` [GW857175] was tested. Which “%Inh” value did it give?
A: Its value is 12%.

Q: How did the “%Inh” value turn out when `Cc1cc(NCC(c2ccccc2)c2ccccc2)nc(NCc2ccc(C(F)(F)F)cc2)n1` [GW497681] was run?
A: The value was 0%.

Q: `COC(=O)c1c(-c2ccccc2)c2cc(OC)ccc2c(=O)n1Cc1ccccc1` was tested. Which “%Inh” value did it give?
A: The value was 7%.

Q: How did the “%Inh” value turn out when `Cn1ccc2ncnc(Oc3ccc(Nc4nc5ccccc5[nH]4)cc3)c21` was run?
A: The value was 0%.

Q: With `COc1cc(Nc2nccc(N3CCC(NC(=O)Nc4cc(C)ccc4C)C3)n2)cc(OC)c1OC` (stereo not shown) [GSK1379762] as the compound, how does the “%Inh” value read?
A: Its value is 0%.

Q: `O=C(Nc1ccccc1)Nc1cccc(Oc2ccc3nccn3n2)c1` was tested. Which “%Inh” value did it give?
A: The value was 0%.

Q: `Cl.O=C(Nc1cccc(-c2nn3ncccc3c2-c2ccnc(Nc3cccnc3)n2)c1)c1c(F)cccc1F` [GSK312879] was tested. Which “%Inh” value did it give?
A: Its value is 3%.

Q: Which “%Inh” value does the source give for `CCn1c(-c2ccccn2)nc2cnccc21` [SB-736398] here?
A: The value was 27%.

Q: `CC(C)(C)c1ccc(C(=O)Nc2cn3cc(Cl)ccc3n2)cc1` was tested. Which “%Inh” value did it give?
A: Its value is 0%.

Q: `Cl.NC(=O)c1cccc(Nc2nccc(Nc3ccc(Oc4cccc(Cl)c4)c(Cl)c3)n2)c1` [GW659008] was tested. Which “%Inh” value did it give?
A: Its value is 0%.

Q: For `Cc1ccccc1-n1cnc2c(N)ncnc21` [SKF-97510], which “%Inh” value is on record?
A: The value was 0%.

Q: `COc1ccc2nc(-c3cccc(C)n3)nc(Nc3ccncc3)c2c1` [GSK204919] was tested. Which “%Inh” value did it give?
A: The value was 0%.

Q: For `Cc1nnc(-c2ccc3occ(-c4ccc(S(C)=O)cc4)c3c2)[nH]1` (stereo not shown), which “%Inh” value is on record?
A: Its value is 0%.

Q: For `Cc1cccc(-c2cc(Nc3ccncc3)c3ccccc3n2)n1` [GSK223675], which “%Inh” value is on record?
A: The value was 0%.

Q: With `Cc1csc(-c2nc(Nc3ccncc3)c3ccccc3n2)n1` [GW869640] as the compound, how does the “%Inh” value read?
A: Its value is 0%.

Q: With `Cn1ccc2ncnc(Oc3cccc(C(=O)Nc4ccccc4)c3)c21` as the compound, how does the “%Inh” value read?
A: Its value is 0%.

Q: Which “%Inh” value does the source give for `O=C(Nc1n[nH]c2cc(-c3cccc(F)c3F)ccc12)C1CC1` [SB-733894] here?
A: Its value is 2%.

Q: With `Cc1cc(-c2ccc3c(c2)CC[C@@H](N[C@@H](C)c2ccccc2)C3)cnc1N.Cl` [GW412617] as the compound, how does the “%Inh” value read?
A: Its value is 0%.

Q: How did the “%Inh” value turn out when `Cc1ccc(NC(=O)Nc2cccc(Cl)c2)cc1-c1ccc(C(=O)Nc2ccncc2)cc1` [GSK1398468] was run?
A: Its value is 0%.

Q: With `CN(C)CCN(C)C(=O)c1cc(-c2ccncc2)c(-c2ccc(Cl)c(O)c2)o1.Cl.Cl` [SB-710397] as the compound, how does the “%Inh” value read?
A: Its value is 0%.

Q: How did the “%Inh” value turn out when `O=C(Nc1n[nH]c2nc(-c3nccs3)c(Br)cc12)C1CC1` [SB-742251] was run?
A: The value was 0%.

Q: With `Cc1cccc(-c2nc(C)cc(Nc3ccncc3)n2)n1` [GSK257997] as the compound, how does the “%Inh” value read?
A: The value was 100%.

Q: `Cc1cccc(-c2nc(Nc3cccc(C(N)=O)c3)c3ccccc3n2)n1` [GW876019] was tested. Which “%Inh” value did it give?
A: Its value is 0%.

Q: For `COc1cc2ncnc(Nc3ccc4nc(-c5ccccc5)[nH]c4c3)c2cc1OC.Cl` [GW282450], which “%Inh” value is on record?
A: The value was 0%.

Q: For `CN1C(=O)C(Nc2ccc(Cl)c(C(=O)O)c2)=C(c2ccc(Cl)cc2)C1=O` [SB-404290], which “%Inh” value is on record?
A: Its value is 0%.

Q: For `Cc1cccc(-c2nc(Nc3ccncc3)c3ccccc3n2)n1` [GW855857], which “%Inh” value is on record?
A: Its value is 0%.

Q: Which “%Inh” value does the source give for `CCn1c(-c2cccnc2O)nc2cnccc21` [SB-736715] here?
A: The value was 0%.

Q: For `COc1ccccc1-c1ccc2c(NC(=O)C3CC3)n[nH]c2n1` [SB-711239], which “%Inh” value is on record?
A: The value was 0%.

Q: `CS(=O)(=O)c1ccc(-c2nc3n(c2-c2ccncc2)CCC3)cc1` [SKF-105942] was tested. Which “%Inh” value did it give?
A: Its value is 100%.

Q: Which “%Inh” value does the source give for `CC(C)(C)c1ccc(C(=O)Nc2cn3cc(-c4cccnc4)ccc3n2)cc1` here?
A: The value was 11%.

Q: How did the “%Inh” value turn out when `Cc1c(Cn2ccn3c(=O)cc(N4CCOCC4)nc23)cccc1C(F)(F)F` [GSK2289044] was run?
A: The value was 0%.

Q: How did the “%Inh” value turn out when `O=C(O)COc1ncnc2cc(-c3ccc4[nH]ncc4c3)sc12` was run?
A: The value was 8%.

Source: PMC5540273 (PLoS ONE, 2017)
